An excerpt weighted towards active compounds, which were near 0.52% of everything screened.
Sa helicase inh = inhibitors of S. aureus replicative helicase, primary screen, biochemical, fluorescence unwinding readout | inhibition, % (test concentration not listed) | 0.05% of 120,000 active | replicative DNA helicase (DnaC/DnaB), Staphylococcus aureus | purified S. aureus helicase, fluorescence unwinding assay | AID 485395, 2010; in the data active = inhibition above about 25%, passing the limit was not always enough
Sa growth inh = S. aureus growth inhibition at 42 and 30 °C, primary screen, LtaS inhibitor project, RN4220, two temperatures; OD600, 20 h, 42 °C; active compounds read low; relative growth, % (no concentration beside the values); 0.53% of 170,000 active;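 active = relative growth at most 50% at the other temperature and 20+ points below 30 °C, or under 10% at both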
Hits are given with their value; . = inactive; / = no result shown.

SMILES | Sa helicase inh | Sa growth inh
Clc1cccc(CN2CN(Cc3ccccc3)c3nc4ccccc4n3C2)c1 | . | .
CCS(=O)(=O)n1nc(-c2ccco2)nc1SC | . | .
Cc1sc2ncn(CC(=O)Nc3nc4ccccc4s3)c(=O)c2c1S(=O)(=O)N1CC(C)CC(C)C1 (configuration not stated) | . | .
CN1C(=O)/C(=C\C(=O)c2cccs2)c2ccccc21 | . | 2.9
O=C(O)c1ccc(-n2nnnc2SCc2ccccc2F)cc1 | . | .
N#Cc1cc(-c2ccc(Cl)cc2)no1 | . | .
Cc1nnc(SCC(=O)NC2CCCCCC2)[nH]c1=O | . | 0.2
O=C1NC(=S)N(c2ccccc2)C(=O)/C1=C\c1ccoc1 | . | .
Cc1ccc(-c2nnn(CC(=O)N(Cc3ccccc3)C(C(=O)NC3CCCC3)c3ccco3)n2)cc1 (configuration not stated) | . | .
O=C(Nc1ccccc1)c1ccc(CSc2nnc(-c3ccc4c(c3)OCO4)o2)cc1 | . | .
O=S(c1c(F)c(F)c(F)c(F)c1F)c1c(F)c(F)c(F)c(F)c1F | . | 0.7
CCN(CC)c1nc(N)c2c(N)nc3c(c2c1C#N)C(=O)CN3Cc1ccccc1 | . | .
CCN(CC)c1ccc2c(c1)CCCN2 | . | 4.2
O=C1CC2(CCCC2)CC(=O)N1CCCCN1CCN(c2ncccn2)CC1 | / | .
CCCCSc1nc2c(c(C(F)(F)F)c1C#N)CCC2 | . | .
O=C(CCCc1c[nH]c2ccccc12)Nc1nnc(-c2ccc(Cl)cc2)o1 | . | .
O=C(COC(=O)c1c2c(nc3ccccc13)CCC2)Nc1ccccc1 | . | .
O=C(O)C1CSC(c2ccco2)=N1 (configuration not stated) | . | .
CC1=CCC2C(=O)N(C(C)c3ccccc3)C(=O)C2C1 (configuration not stated) | . | .
CCc1c(C)sc2c1CCN(Cc1ccccc1C#N)C2c1ccccc1 (configuration not stated) | / | .
CCOC(=O)c1ccc(NC(=O)CSc2cn(CC(=O)N3CCCC3)c3ccccc23)cc1 | / | .
c1ccc(-n2nnnc2SSc2nnnn2-c2ccccc2)cc1 | . | .
CCCc1c(C(=O)OCC)[nH]c2c1C(=O)CC(C)(C)C2 | . | .
CCC(C(=O)NCc1ccc(OC)c(OC)c1)n1nc(C)c2c(C)n(-c3ccc(C)cc3)nc2c1=O (configuration not stated) | / | .
CCN(CC)c1ccc(NS(=O)(=O)c2ccc(-c3cnc(C4CC4)o3)cc2)c(C)c1 | / | .
SMILES | Sa helicase inh | Sa growth inh
O=C(c1cc2ccc3cccnc3c2[nH]1)N1CCN(Cc2ccccc2)CC1 | . | .
Cn1nc(C(=O)NCc2cccnc2)c2ccccc2c1=O | . | .
Cc1cccc(Cn2nnc3c(=O)[nH]c(C4CCN(C(=O)c5ccccc5F)CC4)nc32)c1 | / | .
O=C(NC1CCCCC1)c1sc(=S)n2c1[nH]c(=O)c1ccccc12 | . | -0.2
COc1cc(NC(=O)Nc2cccc3ccccc23)ncn1 | . | .
CC(=O)c1ccc(NC(=O)CSc2nnc3ccc(-c4ccc(F)cc4)nn23)cc1 | / | .
CO[C@H]1C[C@H](O[C@H]2[C@H](C)[C@@H](OC3O[C@H](C)C[C@H](N(C)C)[C@H]3OC(C)=O)[C@@H](C)C[C@]3(CO3)C(=O)[C@H](C)[C@@H](OC(C)=O)[C@@H](C)[C@@H](C)OC(=O)[C@@H]2C)O[C@@H](C)[C@@H]1OC(C)=O (some centres not stated) | / | .
CCC(=O)Nc1nnc(-c2ccc3c(c2)CCCC3)o1 | . | -0.4
CCCCC(=O)OC1=C(C(=O)c2ccccc2)N(CC)S(=O)(=O)c2ccccc21 | / | .
CCc1c(C)sc2c1CCN(Cc1cccc(OC)c1)C2c1ccccc1 (configuration not stated) | / | -1.1
COc1ccccc1C(=O)N=c1sc2cc(Cl)ccc2n1C | . | /
COc1ccc(NC(=O)C2(N(C)C(=O)c3ccc(-n4cnnn4)cc3)CCCCC2)cc1 | . | .
C=CCNC(=O)Nc1ccc(F)c(Cl)c1 | . | .
C=CCNC(=O)C1=CC(c2ccc(OC)cc2)=NS(=O)(=O)N1C | . | .
CC1CN(c2ccccc2OC(=O)Nc2ccc(OC(F)(F)F)cc2)CC(C)O1 (configuration not stated) | / | 3.0
COc1ncnc2sc3c(c12)CCC3 | . | /
O=C(NCCc1ccccc1)NCCN1CCN(c2ccccc2)CC1 | . | .
N#Cc1ccc(CSc2nc(-c3cccs3)c3c(c2C(=O)O)CCCC3)cc1 | . | 0.1
Cc1ccc(C(C)C)c(OCCCCn2ccnc2)c1 | . | -0.7
CC[C@@H]1OC(=O)C[C@@H](O)[C@H](C)[C@@H](O[C@@H]2O[C@H](C)[C@@H](O)[C@H](N(C)C)[C@H]2O)[C@@H](CCN2C[C@H](C)C[C@H](C)C2)C[C@@H](C)C(=O)/C=C/C(C)=C\[C@@H]1CO[C@@H]1O[C@H](C)[C@@H](O)[C@@H](OC)[C@H]1OC | / | 0.5
CS(=O)(=O)c1ncc(Cl)c(C(=O)N2CCN(C(c3ccccc3)c3ccccc3)CC2)n1 | . | 4.2
CC(=O)c1[nH]c(C)c(C(=O)NCCc2ccc(C)cc2)c1C | / | .
Cc1nnc(SCC2=C(C(=O)O)N3C(=O)[C@@H](NC(=O)Cn4cnnn4)[C@H]3SC2)s1 | / | -0.6
Cc1cc(OCCCCCn2ccnc2)cc(C)c1Cl | . | -0.9
COc1ccccc1C(=O)Nc1nc2ccccc2n1CCOc1ccccc1 | . | 1.0
SMILES | Sa helicase inh | Sa growth inh
Cn1cc(S(=O)(=O)c2ccccc2)c(=O)c2cc(F)c(N3CCN(c4ccc(F)cc4)CC3)cc21 | / | .
Cc1cccc(Nc2cc(=O)[nH]c(=O)[nH]2)c1 | . | .
Oc1c(C(c2ccncc2)N2CCCC2)ccc2cccnc12 (configuration not stated) | . | .
N#C/C(=C\NCc1cc(C(F)(F)F)cc(C(F)(F)F)c1)S(=O)(=O)Cc1ccco1 | / | .
CCc1nnc(NC(=O)c2ccc(S(=O)(=O)N3CCCC3)cc2)o1 | . | .
C=C1N(C)c2ccc(NC(=O)c3ccccc3)cc2C1(C)C | . | 8.3
COC(=O)CCS(=O)(=O)c1nc(-c2cccs2)cc(C(F)(F)F)n1 | . | 1.4
CNC(=O)c1ccc2nc(CCc3ccccc3)oc2c1 | / | .
CCc1nn2c(=O)cc(COC(=O)c3ccc(NC(=O)COc4ccccc4C)cc3)nc2s1 | / | .
Cc1nn(C)c(C)c1Sc1ccc(Br)cc1 | . | .
CCN(c1ccc2oc3ccccc3c2c1)S(=O)(=O)c1ccc(C#N)cc1 | . | 45
COCCCNc1oc(-c2ccc(COc3ccc(Cl)cc3)o2)nc1C#N | / | .
FC(F)(F)c1cccc(N=Cc2ccccc2)c1 | . | .
CCn1c(=O)c(=O)[nH]c2cc(C(=O)Nc3nc(CN4CCCCC4)cs3)ccc21 | . | .
Clc1cc2c(c3ncccc13)OCN(CCC1=CCCCC1)C2 | . | 0.1
CCOC(=O)c1c(C)c(-c2ccccc2)n(CC(=O)NCc2cccc(OC)c2)c1C | / | .
CC1C/C(=N/Nc2nc3ccccc3[nH]2)CC(C)(C)C1 (configuration not stated) | . | .
O=c1oc2ccccc2n1CCc1nc(-c2ccc(C(F)(F)F)cc2)no1 | . | .
Cc1cc2nc3ccc(=[N+](C)C)cc-3sc2cc1N | 132.0 | .
CCOc1ccc(C2c3[nH]c4ccccc4c3CCN2C(=O)CSCc2ccc(F)cc2)cc1 (configuration not stated) | / | .
Cc1cc(C)n(-c2ncnc3c2cnn3-c2ccccc2)n1 | / | .
CC(C)(C)OC(=O)N1CCC(c2nc3c(nnn3Cc3ccccc3Cl)c(=O)[nH]2)CC1 | . | 0.3
CN1CCC(N(C)Cc2csc(-c3ccc(Cl)cc3)n2)CC1 | . | -0.3
COc1ccc(C(c2cc3c(cc2O)OCO3)N2CCOCC2)cc1 (configuration not stated) | . | 1.8
O=C1C(Nc2cccc(O)c2)=C(n2nnc3ccccc32)C(=O)c2ccccc21 | . | 0.6
SMILES | Sa helicase inh | Sa growth inh
Cc1ccc(S(=O)(=O)NCCc2csc(-c3ccc(Cl)cc3)n2)cc1 | / | .
N#CC(C#N)=NNc1ccc(SC(F)F)cc1 | . | 0.9
Cc1ccccc1OCc1nnc(SCc2cc(=O)c3ccc(C)c(C)c3[nH]2)n1C | / | .
Cc1ccc(Nc2cc(=O)[nH]c(=O)[nH]2)cc1C | / | 8.5
c1ccc(CSCc2cn3ccsc3n2)cc1 | . | .
Cc1nc2c(C(=O)NCc3ccccc3Cl)cnn2c(C)c1Cc1ccccc1 | / | .

Assay outcomes from PubChem BioAssay.
